# Most compounds without a hit are left out; they make up all but 5.7% or so of the library.
# PI4K2A block: qHTS for small molecular inhibitors of PI4K2A. Phosphatidylinositol 4-kinase type 2-alpha (Homo sapiens), Q9BTU6. purified PI4K2A, ADP-Glo luminescence, 1 h; hits give low values. activity change, negative = inhibition, % at 76.9 µM. hit rate 0.13% among 420,000. AID 1346378, 2018; in the data active = activity change below about -50%; inconclusive = mostly about -30% to -49%;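 also: -100% = wells without enzyme as full effect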
# Target sequence (Q9BTU6 whole entry, looked up): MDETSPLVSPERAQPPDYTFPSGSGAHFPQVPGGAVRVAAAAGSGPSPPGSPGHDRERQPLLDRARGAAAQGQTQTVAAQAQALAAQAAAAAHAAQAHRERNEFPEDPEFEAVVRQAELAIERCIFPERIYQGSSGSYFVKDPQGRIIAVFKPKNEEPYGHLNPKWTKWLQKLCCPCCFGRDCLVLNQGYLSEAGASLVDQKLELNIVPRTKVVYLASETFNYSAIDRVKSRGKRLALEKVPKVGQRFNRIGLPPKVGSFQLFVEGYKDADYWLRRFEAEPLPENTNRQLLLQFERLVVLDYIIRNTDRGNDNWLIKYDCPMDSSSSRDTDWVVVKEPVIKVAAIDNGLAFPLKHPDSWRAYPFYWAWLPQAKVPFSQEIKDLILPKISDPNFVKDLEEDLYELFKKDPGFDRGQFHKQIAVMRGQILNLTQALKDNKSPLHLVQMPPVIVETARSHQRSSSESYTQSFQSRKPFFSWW
#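 ADP-Glo luminescence measured ADP generated by PI4K2A enzyme (4 ug/mL before mixing) with 1.2 mM PI substrate (pre-mix) and 300 microM ATP (pre-mix). Tris pH7.5 buffer with MgCl2, Triton X-100; 1 h reaction at ambient temperature.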
# KB-3-1 tox: qHTS assay for MDR1-selective chemotherapeutics: Primary screen using the parental adenocarcinoma cell KB-3-1 | KB-3-1 viability, CellTiter-Glo ATP luminescence, 72 h | Potency, µM (series often up to 46.1 µM), usual class: cytotoxic | hit rate 1.4% among 400,000 | AID 1347075, 2019; also: potency is read from the fitted curve at half-maximal effect; nearly all actives have a fitted effect of over 60% in size
#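 Luminescent ATP read-out (CellTiter-Glo) measures survival of drug-naive KB-3-1 cells after 72 h compound exposure at 37 °C. Titration series was screened from lowest to highest concentration, with DMSO vehicle plates as background controls.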
# Giardia kill: Small Molecules that selectively kill Giardia lamblia: qHTS; Giardia lamblia trophozoite viability; activity change, % at 7.66 µM, hits read low; hit rate 0.15% among 340,000; AID 540267, 2011; in the data active = activity change below about -80%; inconclusive = between about -30% and that limit;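 also: parasites exposed to compound for two days anaerobically before the ATP read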
#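 Compounds were tested on trophozoites seeded at 100 cells/well and held 48 hrs at 37 deg C anaerobically. An ATP-based luminescent kit measured the remaining live cells.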
# KB-V1 MDR tox: qHTS assay for MDR1-selective chemotherapeutics: Primary screen using the drug-selected MDR subline cells KB-V1. KB-V1 MDR cells viability, CellTiter-Glo, 72 h. Potency, µM (series often up to 46.1 µM), usual class: cytotoxic. hit rate 3.4% among 400,000. AID 1347076, 2019; also: potency is read from the fitted curve at half-maximal effect; nearly all actives have a fitted effect of over 60% in size
#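 In this primary screen, KB-V1 cells overexpressing P-gp are incubated with library compounds (lowest to highest concentration) for 72 h at 37 degrees C before a luminescent ATP viability read.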
# Nrf2 inh: Nrf2 qHTS screen for inhibitors; A549 ARE-Fluc reporter, luciferase luminescence, 18-24 h; Potency, µM (series often up to 46 µM), for inactives: at the top dose activity change, negative = inhibition, actives largely listed as inhibitors; hit rate 2.1% among 360,000; AID 504444, 2011; also: potency is read from the fitted curve at half-maximal effect; nearly all actives have a fitted effect of over 60% in size
#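 Two sequential reads on A549 ARE_Fluc cells exposed to compound for 18-24 h: a CellTiter-Fluor fluorescence read for viability, then a luciferase luminescence read for Nrf2/ARE activity.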
# A549 viability: Nrf2 qHTS screen for inhibitors: counterscreen for cytotoxicity | A549 ARE-Fluc cells, CellTiter-Fluor viability, 18-24 h | Potency, µM (top dose mostly 46 µM), inactives show at the top dose activity change, negative = cytotoxicity, hits mostly inhibitors | hit rate 0.16% among 390,000 | AID 504648, 2011; also: potency is read from the fitted curve at half-maximal effect
#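 A549 ARE-Fluc cells in 5% FBS OPTI-MEM, 5000 cells/well, rested 2 h then exposed to compounds in concentration-response for 18-24 h at 37 °C. Viability by CellTiter-Fluor fluorescence (Ex 405/Em 525) after 30 min; luciferase luminescence (BugLite, 15 min, RT) read afterwards.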
# * marks the source's active call; other numbers are inactive results; i = inactive; u = inconclusive; x = no result shown; [ ] = remark or other dose. Unless noted, calls follow the shape of the dose curve; as a rule, active = well fitted curve in the direction sought with a large enough effect; inconclusive = small, poorly fitted or top-dose-only effect, or another doubt; inactive = no such curve, though single readings can be large; an effect the other way counts as inactive or inconclusive. Unless noted, % is scaled to controls: 0 for no effect and ±100 for the full control effect.
SMILES,PI4K2A block,KB-3-1 tox,Giardia kill,KB-V1 MDR tox,Nrf2 inh,A549 viability
CCCCc1c(-c2ccc(OC)c(OC)c2)ncn1CCc1ccccc1OC,3,u,x,9.2µM*,x,x
C=C(C)CSc1nc2c(c(=O)[nH]c(=O)n2C)n1Cc1ccccc1,-4,i,14,i,5.8µM*,6%
O=C(c1ccc2c(=O)n(CCc3ccccc3)c(=O)[nH]c2c1)N1CCN(c2ccc(Cl)cc2)CC1,-1,i,x,i,u,4%
COc1ccc(CCn2c(C)cc(C(=O)CSc3nc(N)cc(=O)[nH]3)c2C)cc1,-2,i,4,i,18µM*,-5%[1.84 µM]
COc1ccc(C2C(C(=O)N3CCOCC3)CC(=O)N2c2ccc(OC)cc2)cc1 (stereo not drawn),11,x,x,x,x,x
CC(=O)Nc1ccc(-c2csc(Nc3cc(C)ccn3)n2)cc1,-4,u,-29,u,u,u
O=S(=O)(NCCc1cn2ccsc2n1)c1ccc(Cl)cc1,-1,x,x,x,x,7%
CN(Cc1ccccc1)c1nc2c(c(=O)[nH]c(=O)n2C)n1Cc1ccccc1F,-19,i,7,i,-9%,1%
CCOC(=O)c1cnc(Nc2nc3ccccc3o2)nc1CSc1nnc(C)s1,1,i,12,u,u,u
COc1ccc(Cl)cc1Cn1c(C)c(C(=O)N(C)Cc2ccc(F)cc2)sc1=O,-8,i,x,u,x,x
CC(C)OCCCNc1ncnc2c1cnn2-c1ccccc1,-5,i,-25,15µM*,u,-6%
COC(=O)N/N=C/c1ccc([N+](=O)[O-])s1,-4,i,u,u,6.5µM*,10µM*
CCn1cc(C(=O)OCC(=O)c2cc(C)n(-c3cccc(C(F)(F)F)c3)c2C)c(=O)c2ccc(C)nc21,14,i,-21,23µM*,u,-1%
COc1cccc(S(=O)(=O)N2CCN(c3nc(-c4cccs4)nc4ccccc34)CC2)c1,x,x,-13,x,u,-1%
COc1cc(Cl)c(C)cc1NC(=O)C(OC(=O)CNC(=O)c1ccccc1)c1ccccc1 (stereo not drawn),x,x,x,x,15%,1%
COc1ccc(NC(=O)Nc2nc3ccccc3s2)cc1,0,i,13,i,u,u
Cc1ccc(-c2ccc([C@H]3[C@@H]4C=CCC[C@@]4(C)C(=O)N3Cc3ccccc3)c(F)c2)cc1,0,i,19,i,-12%,-2%
O=C(NCc1ccccc1)c1ccc(S(=O)(=O)N2CCCc3ccccc32)cc1,2,u,-15,u,u,2%
Cc1nn(-c2ccccc2)c(C)c1NC(=O)COc1ccc2ccccc2c1,-3,u,9,15µM*,x,u
Cn1c2cc(S(C)=O)sc2c2cnn(Cc3cccc(O)c3)c(=O)c21 (stereo not drawn),x,i,x,i,0%,19%
Cc1ccc(C(=O)CSc2nnc(-c3ccco3)n2Cc2ccccc2)cc1,-3,21µM*,-2,u,10%,-6%
O=C(NCCc1ccccc1)C(=O)NCCC1CCCCN1S(=O)(=O)c1cccs1 (stereo not drawn),-1,i,-22,2.3µM*,5%,10%
N#Cc1ccccc1OCCCN1CCC(C(O)(c2ccccc2)c2ccccc2)CC1,1,u,x,23µM*,x,x
O=C(Nc1nnc(C2CC2)o1)c1ccc(S(=O)(=O)N2CCCc3ccccc32)cc1,-3,u,u,i,10µM*,-18%
Cc1cc(S(=O)(=O)N2CCC(N3CCCCC3)CC2)ccc1-n1cnnn1,-3,i,11,i,-2%,4%
SMILES,PI4K2A block,KB-3-1 tox,Giardia kill,KB-V1 MDR tox,Nrf2 inh,A549 viability
O=c1c2cc3cccnc3nc2ncn1Cc1cccs1,-9,x,x,x,x,x
Cc1ccnc(SCC(=O)Nc2sc3c(c2C#N)CCC(C(C)(C)C)C3)n1 (stereo not drawn),-3,u,7,13µM*,7%,-6%
O=[N+]([O-])c1cc(S(=O)(=O)Nc2ccccc2)ccc1Nc1ccccc1,-3,u,1,u,26µM*,u
Cc1ccc(OCC(=O)N(Cc2ccco2)Cc2ccco2)cc1,0,x,x,x,8%,4%
Cc1c(P(=S)(c2ccccc2)c2ccccc2)[n+]2ccccc2n1Cc1ccccc1,x,x,x,x,-18%,3%
C[C@H]1[C@@H](NC(=O)C#Cc2ccccc2)CC[C@@]23CCCN2C(=O)CCC[C@@H]13,3,x,x,x,x,x
Cc1ccc2ccccc2c1CSc1nc(N)nc2c1ncn2CC(C)C,2,i,0,21µM*,u,u
Nc1nc(N)c2c(ccc3c2ccn3Cc2cccc([N+](=O)[O-])c2)n1,6,0.58µM*,x,1.8µM*,x,x
CCOC(=O)c1cc(C)n(CC2CCC(C(=O)Nc3cccc(C(C)=O)c3)CC2)c1C (stereo not drawn),-2,x,x,x,9%,5%
COc1ccc(-c2nc(NC(=O)Cn3cnnn3)sc2C)cc1,-2,i,-7,i,3%,-2%
N#C/C(=C/c1ccc(-c2cc([N+](=O)[O-])ccc2Cl)o1)C(N)=O,2,i,-3,12µM*,u,-16%
CCCCCCCCCCCCCCCC[n+]1ccc(CC(O)c2c(C)[nH]c3ccccc23)c2ccccc21 (stereo not drawn),x,16µM*,x,16µM*,x,x
CCOC(=O)/C(=C/C=C1\Sc2ccccc2N1CC)C(C)=O,-4,i,5,i,-7%,-16%
CCOC(=O)c1c(C)c(C(=O)Nc2cc(F)ccc2F)c(C)n1C,-8,10µM*,-2,2.6µM*,6%,12%
